Screening results: PubChem BioAssay, Broad Institute
esBAF inh: SWI/SNF esBAF complex inhibition. mouse ES cells, Bmi1-luciferase knock-in reporter, 24 h; 100% = twice the neutral-well signal. reporter increase, % at 12.5 µM. 2% of 350,000 active. AID 602393; in the data active = activation above about 40%; inconclusive = no clear call, values can overlap the other calls;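 note: a rise in the Bmi1 reporter signal indicates esBAF inhibition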
MITF TRPM1 HTS: increases MITF-driven TRPM1 promoter luciferase signal; SK-MEL-5 TRPM1-promoter luciferase, 24 h; % of positive control, neutral wells = 0; activation, % at 12.5 µM; 0.75% of 300,000 active; AID 588334;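 active = mean activation of at least 80% with every replicate also reaching 80%; inconclusive = mean reaches 80% but some replicate falls short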
C2C12 statin: protects C2C12 myotubes from simvastatin toxicity | ATP luminescence, 48 h; scaled: DMSO 0, geranylgeraniol control 100 | rescue of ATP level, % at 7.49 µM | 0.78% of 330,000 active | AID 602340;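 active = mean ATP rescue above about 67%, or every replicate alone reaching that limit, limit read from the data, passing the limit was not always enough; inconclusive = no clear call, values can overlap the other calls; inactive = mean under the limit and some replicate under it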;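 note: myotubes were challenged with 10 µM simvastatin during compound exposure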
Wnt act: activators of Wnt/beta-catenin signaling | activation, % at 9.35 µM | Wnt/beta-catenin reporter cell assay, activator, plate reader | 1.2% of 300,000 active; in the data active = activation above about 30%, passing the limit was not always enough; inconclusive = no clear call, values can overlap the other calls
Hits are given with their value; . = inactive; ? = inconclusive; / = no result given. Compounds with a hit are over-represented: about 3% of the library has one in this group of screens.

SMILES	esBAF inh	MITF TRPM1 HTS	C2C12 statin	Wnt act
O=C(NCCCN1CCOCC1)[C@@H]1[C@@H](CO)[C@@H]2Cn3c(ccc(C4=CCCC4)c3=O)[C@H]1N2	.	/	.	/
Cc1nnc(SCC(=O)c2cc(C)n(-c3ccc4c(c3)OCO4)c2C)s1	70	.	.	.
COc1ccc(-c2ccc(C(=O)Nc3ccc(Cl)cc3)c3occc23)c(C)c1	80	/	.	.
C[C@H](CO)N1C[C@H](C)[C@@H](CN(C)CC2CCCCC2)Oc2ccc(NC(=O)Cc3ccccc3)cc2CC1=O	.	/	.	/
C/C(=N\NC(=O)c1ccc2c(c1)OCO2)c1ccc(O)cc1	/	.	/	.
CC1CC(=O)Nc2ccccc2N1C(=O)Nc1ccc(F)cc1F (centres undefined)	.	.	.	.
Cc1cc(C(=O)Cn2nc(C(=O)O)c3ccccc3c2=O)c(C)n1CC(F)(F)F	44	?	.	.
Cc1ccc(N2C(=O)SC(N(CC(=O)O)c3cccc(C)c3)C2=O)cc1 (centres undefined)	.	.	.	41
Cc1nc(SCC(=O)c2cccs2)c2oc3ccccc3c2n1	/	/	/	71
O=C(C[C@@H]1C[C@@H]2c3cc(NC(=O)Nc4ccc(F)cc4)ccc3O[C@@H]2[C@H](CO)O1)NC1CCCC1	.	/	.	/
C[C@@H](NC(=O)C[C@@H]1C[C@@H]2c3cc(NS(C)(=O)=O)ccc3O[C@@H]2[C@H](CO)O1)c1ccccc1	.	/	.	/
CN(c1ccc(Cl)cc1)c1cc(=O)n(C)c2ccccc12	.	.	129.4	/
Cc1nnc(N2C(=O)c3cccc4cccc(c34)C2=O)s1	/	.	/	/
O=C(c1ccco1)n1nc(-c2ccccc2)nc1NCc1ccco1	.	.	.	/
O=C(CC(c1ccccc1)c1ccco1)N1CCOCC1 (centres undefined)	.	.	128.4	/
C[C@@H]1CN([C@@H](C)CO)S(=O)(=O)c2ccc(C#CC3(O)CCCC3)cc2O[C@H]1CN(C)C(=O)c1cccnc1	.	/	.	/
O=C(Nc1ncccc1O)c1ccc2c(c1)OCO2	.	.	.	54
O=C(Nc1ccc(-n2ccc(C(F)(F)F)n2)cc1)c1cccs1	.	123	.	.
Cc1c(C(=O)NCCCN2CCOCC2)sc2nc(-c3ccc(F)cc3)cn12	.	.	.	/
CCOC(=O)C1=NN(c2ccc(Cl)cc2)C(=O)C1	/	145	/	65
CCN1/C(=C\C=C(C(C)=O)C(C)=O)Sc2ccccc21	/	.	/	.
O=C(Nc1nccs1)c1ccc(Br)cc1	43.1	?	.	.
O=C(COC(=O)c1ccc[nH]c1=O)NCCc1ccc(Cl)cc1Cl	/	.	/	49.7
COc1ccc(NC(=O)N(C)C[C@H]2OCCCC[C@@H](C)Oc3ccc(NC(=O)NC(C)C)cc3C(=O)N([C@H](C)CO)C[C@H]2C)cc1	.	/	/	/
CC(C)CC(c1nnnn1C1CCCC1)N1CCN(c2ccccc2F)CC1 (centres undefined)	.	.	117	.
SMILES	esBAF inh	MITF TRPM1 HTS	C2C12 statin	Wnt act
CCCC(=O)Nc1ccc2c(c1)C(=O)N(C)[C@@H]1CC[C@H](CC(=O)Nc3ccccc3)O[C@H]1CO2	.	/	.	/
COc1ccc(NC(=O)CSc2ccccc2)c([N+](=O)[O-])c1	57.4	?	.	.
CC(C)Oc1ccc(C(=O)NCCCNC(=O)c2cccnc2)cc1	.	.	.	38
COc1ccc(/C(N)=N/OC(=O)c2ccc3c(c2)OCO3)cc1OC	.	?	.	.
CCOC(=O)c1nn(-c2ccc3ccccc3c2)cc1O	51	133	.	?
C[C@@H]1CN([C@H](C)CO)S(=O)(=O)c2ccc(C#CC3(O)CCCC3)cc2O[C@H]1CN(C)C	.	/	.	/
C#CCn1c(=NC(=O)CN2C(=O)CCC2=O)sc2cccc(OC)c21	.	.	.	.
CCC(=O)N(C)C[C@@H]1Oc2ncc(C#Cc3ccncc3)cc2C(=O)N([C@@H](C)CO)C[C@@H]1C	.	/	.	/
O=C(C[C@H]1CC[C@@H](NC(=O)c2cccnc2)[C@@H](CO)O1)NCCN1CCCCC1	.	/	.	/
c1cc2c(cc1Nc1nc(-c3ccc4c(c3)OCO4)cs1)OCCO2	.	/	.	/
CCC(C)c1ccc(NC(=S)NCc2cccs2)cc1 (centres undefined)	.	.	.	/
CC(C)C#Cc1ccc2c(c1)O[C@@H](CN(C)S(=O)(=O)c1cn(C)cn1)[C@H](C)CN([C@@H](C)CO)S2(=O)=O	.	/	.	/
CCC(CO)Oc1cc(NCc2ccccc2)c2ncn(C(C)C)c2c1 (centres undefined)	60	.	.	.
CCS(=O)(=O)N1CCCC(C(=O)NCCc2ccc(OC)c(OC)c2)C1 (centres undefined)	.	.	127	/
C[C@@H]1CN([C@H](C)CO)C(=O)c2cc(NC(=O)Nc3ccc(F)cc3)ccc2O[C@@H](C)CCCCO[C@H]1CN(C)C(=O)C1CCCCC1	.	/	/	/
CC(C)(C)c1ccc(OCc2ccc(C(=O)Nc3cccnc3)o2)cc1	63	.	.	?
CCc1cc2c(=O)c(-c3nc(C)cs3)coc2cc1O	48	.	.	39
COc1ccc(/C=C(\NC(=O)c2ccc(OC)cc2)C(=O)Nc2cccc(C(=O)O)c2)cc1	46	.	.	.
CCCC(=O)Nc1ccc2c(c1)C(=O)N(C)C[C@@H](OC)[C@H](C)CN(CC1CCOCC1)[C@@H](C)CO2	.	/	.	/
N/C(=N\OC(=O)C1CCCCC1)c1ccncc1	/	.	/	/
CO[C@@H]1CN(C)C(=O)c2cc(NC(=O)c3ccccc3)ccc2OC[C@@H](C)N(C(C)=O)C[C@H]1C	.	/	.	/
COc1ccc(S(=O)(=O)N(CCc2ccccc2)CC(=O)N/N=C/c2ccc3c(c2)OCO3)cc1	/	.	/	.
CC(C)(C)n1cnc2cc(NC(=O)c3cccs3)ccc21	.	?	.	?
CC1CC(=O)Nc2ccccc2N1C(=O)Nc1ccc(F)cc1 (centres undefined)	/	/	/	39
COc1ccc(-c2noc(Cc3ccccc3OC)n2)cc1	?	.	.	/
SMILES	esBAF inh	MITF TRPM1 HTS	C2C12 statin	Wnt act
Oc1ccc(C2C(c3ccccc3)=NN=C(c3ccccc3F)N2O)c(O)c1 (centres undefined)	/	.	/	/
Oc1cccc(-c2nc3ccc4ccccc4c3c3c2CCC3)c1	/	93	/	/
COC(=O)C(Cc1ccc(OC(=O)c2ccccc2Cl)cc1)N1Cc2ccccc2C1=O (centres undefined)	44	.	.	/
COc1ccc(NC(=O)CC2C(=O)NCCN2C(=O)c2ccccc2)cc1 (centres undefined)	/	/	/	.
Cn1c(C(=O)NCc2ccccc2)cc2oc3ccccc3c21	59	.	.	.
CCC(=O)N(C)C[C@H]1Oc2ncc(-c3ccccc3OC)cc2C(=O)N([C@H](C)CO)C[C@@H]1C	.	/	.	/
O=C(Nc1cccc(Cl)c1)c1ccccc1	42	.	.	.
O=C(c1cc(COc2ccc(F)c(F)c2)on1)N1CCSCC1	51.0	.	.	.
O=C(Nc1nc(-c2ccccn2)cs1)C1CC1	46	.	.	.
CC(C)C(OC(=O)C1=Cc2ccccc2OC1)C(=O)NCC1CCCO1 (centres undefined)	.	.	.	36
O=C(N/N=C/c1ccc(Cl)cc1)c1ccc2c(c1)OCO2	63	.	.	.
CCNC(=O)C[C@H]1CC[C@H]2[C@H](COc3ccc(NC(=O)c4ccccc4Cl)cc3C(=O)N2C)O1	.	/	.	/
O=C(O)c1ccccc1SCc1cn2ccccc2n1	/	.	/	.
CC(C)(C)C(=O)CSc1nnc(Nc2ccccc2)s1	74.0	.	.	.
CCCCc1ccc(NC(=O)C2CCCO2)cc1 (centres undefined)	.	105	.	/
